This is an account of results in PubChem BioAssay AID738 (SRMLSC, 2007).

The campaign covered roughly 98,000 compounds. About 4,900 (5%) were called active. Shown is part of a subset that was picked to be rich in actives. A number with no mark means an inactive call. Rule as the data show it: active = inhibition above about 30%; inactive = the rest.

This assay can be described thus: growth inhibition of yeast control strain, primary screen, counter-screen for post-Golgi transport modulator project (AID 738). Conditions: efflux-deficient yeast background strain, growth absorbance A615, 16 h; at 10 µM; hits give high values. In general terms: Counterscreens check selectivity or assay interference.
`Cc1ccc2nc(/C(C#N)=C\c3ccc(OC(=O)c4cccs4)cc3)[nH]c2c1`: the inhibition is -11.1%.

For the molecule `Cc1ccc(C(=O)c2c(NC(=O)c3ccncc3)sc3c2CCCC3)cc1`, the inhibition is 65.8% (active).

In the case of `Cn1c(C(=O)NCCCN2CCN(c3cccc(Cl)c3)CC2)cc2c(=O)n(C)c3ccccc3c21`, the inhibition is 95.8% (active).

In the case of `O=C(COc1ccc(Cl)cc1)Nc1ccccc1CO`, the inhibition was 36.8% (active).

With `CON(C)S(=O)(=O)c1ccc2c(c1)NC(=O)C1CCCN21` (stereo not drawn), the inhibition was -2.22%.

On to `CCNC(=S)NNC(=O)Cc1ccccc1`, for which the inhibition is 8.07%.

`CC(=O)N/C(=C/c1ccc(Cl)cc1)C(=O)NCCc1c[nH]c2ccccc12`: the inhibition is 17.4%.

For `Cc1nc(Cl)c2oc3ccccc3c2n1`, the inhibition is -0.78%.

Take `N=c1oc2ccccc2cc1C(=O)N/N=C/c1ccccc1`: the inhibition was -3.5%.

With `CSc1ccc(-c2c(C#N)c(N)nc3c2c(C)nn3-c2ccccc2)cc1`, the inhibition was 2.79%.

On to `COCCNC(=O)Cn1cc2c(n1)CCCCC2`, for which the inhibition was 2.72%.

On to `O=C1/C(=C/c2cccs2)CCc2ccccc21`, for which the inhibition was 12.8%.

As to `CC(C)c1ccc(N2CCN(C(=O)c3ccccc3NC(=O)/C=C(\C(=O)O)c3ccccc3)CC2)cc1`, the inhibition is 11.3%.

`CCCn1nnnc1NC(=O)COc1ccc(Cl)cc1C`: the inhibition was 4.96%.

Regarding `Cc1cc2cc3c(N)[nH]nc3nc2cc1C`, the inhibition is 8.93%.

Consider `Cn1c2c(c(=O)n(C)c1=O)[C@@H]1c3c(ccc4ccccc34)OC[C@@H]1CO2`, for which the inhibition is 3.76%.

Turning to `Cn1nc(-c2ccc(Cl)cc2)c2cc(C(=O)NCc3ccco3)sc21`, the inhibition is 34.4% (active).

For the molecule `CC(CNc1ccc([N+](=O)[O-])cc1)NC(=O)c1ccccc1Br` (stereo not drawn), the inhibition is 1.54%.

For `CCOC(=O)c1c(CN2CCOCC2)n(-c2ccccc2)c2ccc(O)cc12`, the inhibition is 45.2% (active).

Consider `Cc1cccc(N2C(=O)C3C(c4ccccc4)OC4(C(=O)c5ccccc5C4=O)C3C2=O)c1` (stereo not drawn), for which the inhibition was -14.2%.

On to `CCOC(=O)Nc1ccc(S(=O)(=O)N(C)C(C)C)cc1`, for which the inhibition is 4.8%.

As for `C#CCSc1nnc(-c2sc3ccccc3c2Cl)o1`, the inhibition was 0.45%.

Consider `S=c1[nH]nc(-c2ccco2)n1/N=C/c1ccc(Br)s1`, for which the inhibition is 32.1% (active).

For the molecule `Cc1c(C(=O)N2CC(C)OC(C)C2)sc2nc(-c3ccccc3)cn12` (stereo not drawn), the inhibition is 7.66%.

Turning to `CCOC(=O)C1CN(S(=O)(=O)c2ccc(F)cc2)C1`, the inhibition is -2.08%.

`O=C(NCCc1ccccc1)c1ccc(NC2=NC3CS(=O)(=O)CC3S2)cc1` (stereo not drawn): the inhibition was -1.06%.

As to `COc1ccc(OCC(=O)NNC(=O)c2ccc(-c3ccccc3)cc2)cc1`, the inhibition is -1.92%.

Turning to `CC(=O)NS(=O)(=O)c1ccc(NC(=O)/C=C/c2ccccc2Cl)cc1`, the inhibition is 4.99%.

Consider `CCn1c(SCC(=O)Nc2ccc3c(c2)OCCO3)nc2c(c1=O)SC(C)C2` (stereo not drawn), for which the inhibition is 6.57%.

Turning to `CCc1nc2oc3ccccc3c(=O)c2c(=O)n1Cc1ccc(OC)cc1`, the inhibition is 11.8%.

For the molecule `CCc1cc(C(c2ccccc2OC)N2CCOCC2)c(NC(=O)c2ccccc2)s1` (stereo not drawn), the inhibition was 14.6%.

Take `COC(=O)c1ccc(C(=O)OC)c(NC(=S)N2CCCCC2)c1`: the inhibition was 5.49%.

Consider `O=C(CCNS(=O)(=O)c1ccccc1C(F)(F)F)NCc1ccc2c(c1)OCO2`, for which the inhibition was -1.95%.

Regarding `COc1ccc(/C=C(\NC(=O)c2ccc(OC)c(OC)c2)C(=O)NCCc2c[nH]c3ccccc23)cc1`, the inhibition is 6.34%.

Regarding `Cc1n[nH]c(=O)n1-c1ccc(Oc2ccccc2)cc1`, the inhibition is 20.1%.

Take `CCCn1c(SCC(=O)c2ccc3c(c2)OCCO3)nnc1C(C)C`: the inhibition is 43.7% (active).

With `Cc1cc(C)c([N+](=O)[O-])cc1-c1ccc(/C=N/NC(=O)c2nonc2N)o1`, the inhibition was 8.91%.

As for `COc1cccc(/C=N\Nc2nncc(-c3ccccc3)n2)c1`, the inhibition is 7.59%.

For `Cc1cc2c(c(=O)n1C)C(C(C)C)C(C#N)=C(N)O2` (stereo not drawn), the inhibition is -3.4%.

Take `O=C(O)COc1ccc(-c2nccc(-c3cccs3)n2)cc1`: the inhibition was 0.28%.

With `COc1cc(CNCc2cccs2)cc(Br)c1OC`, the inhibition was -5.39%.

As to `COCCCn1c(SCc2cccc(OC)c2)nc2cc(OC)c(OC)cc2c1=N`, the inhibition is 21.9%.

In the case of `C=CCN(CC=C)C(=O)CN1C(=O)c2ccccc2C1=O`, the inhibition was 3.29%.

`Cc1ccccc1C(=O)N1CCC(C(=O)Nc2ccc(S(=O)(=O)N(C)C(C)C)cc2)CC1`: the inhibition was -2.28%.

For `CCC(O)CNc1nc(-n2nc(C)cc2C)nc2sc3c(c12)CC(C)(C)OC3` (stereo not drawn), the inhibition was -1.72%.

For the molecule `Cc1cccc(N2CCN(C(c3ccccc3)c3nnnn3CC3CCCO3)CC2)c1C` (stereo not drawn), the inhibition was 44.4% (active).

Consider `COc1cccc(/C=N/NC(=O)c2cccc([N+](=O)[O-])c2)c1OS(=O)(=O)c1ccc(C)cc1`, for which the inhibition is 6.93%.

Consider `Cc1ccccc1OCc1nnc(SCC(=O)N2c3ccccc3Sc3ccc(Cl)cc32)o1`, for which the inhibition was 5.3%.

As for `CCn1c(=O)c(=O)n(CC)c2cc(S(=O)(=O)N3CCc4ccccc43)ccc21`, the inhibition was 12.6%.

As to `O=c1onc(-c2cccs2)n1Cc1ccccc1`, the inhibition was 2.85%.

On to `COCCOC(=O)C1=C(C)NC(=O)CC1c1cc2c(cc1Br)OCO2` (stereo not drawn), for which the inhibition was -3.67%.

With `CCOc1ccc(N(CC(=O)NC2CCCCCC2)S(=O)(=O)c2c(C)[nH]c(=O)[nH]c2=O)cc1`, the inhibition is 5.91%.

With `COc1ccc(N2CCN(Cc3cc(=O)oc4ccc5ccccc5c34)CC2)cc1`, the inhibition was 31% (active).

Regarding `O=C(CC12CC3CC(CC(C3)C1)C2)Nc1ccc2c(c1)COC2=O`, the inhibition was 42.7% (active).

On to `O=C(NC1=NCCS1)[C@H](Cc1ccccc1)N1C(=O)c2ccccc2C1=O`, for which the inhibition is -1.98%.

`CN(C)/C(CN1CCCCC1)=C1\N=C(c2ccccc2)OC1=O`: the inhibition was 11.8%.

For the molecule `O=C(N/N=C\c1ccc(-c2ccc(Cl)c(Cl)c2)o1)C(=O)N1CCCC1`, the inhibition is -8.31%.

With `CCOc1ccc(C(=O)Nc2cc(OC)ccc2OC)cc1`, the inhibition was -3.51%.

As for `Cc1ccc2c(c1)c1ncn(CCC3=CCCCC3)c(=O)c1n2C`, the inhibition was 21.9%.

For the molecule `C=CCn1c(Oc2ccc(C(=O)OC)cc2)nc2c1c(=O)n(C)c(=O)n2C`, the inhibition is 11.7%.

`COC(=O)c1ccccc1OCC(=O)N1CCN(c2ccc(Cl)cc2)CC1`: the inhibition is 13.6%.

As for `O=C(NC(Nc1nc2ccc([N+](=O)[O-])cc2s1)(C(F)(F)F)C(F)(F)F)c1ccccc1`, the inhibition was 89.5% (active).

On to `CCOC(=O)N1CCN(CC(=O)Nc2cc(C)nn2-c2nc3ccccc3s2)CC1`, for which the inhibition is 42% (active).

Broadly, the inhibition is the drop in the measured response relative to a control, in per cent.
